Screen size: about 1,100 compounds; about 390 (35%) were called active. Another 30% or so got no clear call; they are omitted. Some of the results follow. Values without a mark were called inactive. Calls follow the shape of the dose curve; as a rule, active = well fitted inhibition curve with a large enough effect; inconclusive = small, poorly fitted or top-dose-only effect; inactive = flat fitted curve, though single readings scatter.
% is scaled to controls: 0 for no effect and ±100 for the full control effect; potency is read from the fitted curve at half-maximal effect.

For this experiment, the target named is Luciferin 4-monooxygenase (Photinus pyralis) (UniProt P08659). The experiment is described as follows: qHTS of Nrf2 Activators: Hit Validation in Secondary FLuc Assay. Also: nearly all actives have a fitted effect of over 65% in size. Conditions: firefly luciferase inhibition counter-screen, luminescence; series mostly up to 57.5 µM; activity, negative = inhibition: at the top concentration. The source says:
Many diseases have some form of oxidative stress injury and ties to inflammation, causing a host of problems for the patient. The antioxidant response element (ARE) plays an important role in alleviating the harmful effects of oxidative stress. The antioxidant response element (ARE) is a transcriptional regulatory element involved in the activation of genes coding for a number of antioxidant proteins and detoxifying enzymes. These enzymes work in concert to protect tissues from oxidative insults and chemical toxicities in human hepatocytes and immune cells. The protective effects of ARE activation are primarily triggered through Nrf2 (NF-E2-related factor) binding to and activating AREs. It is known that Nrf2 controls the production of over 250 antioxidant and detoxification proteins (Hu et al., 2006), thereby protecting tissues by increasing cellular antioxidant content and suppressing inflammatory signaling pathways. The transcription factor Nrf2 is a central link between oxidative chemicals, such as phenolic antioxidants and electrophilic compounds, and the activation of ARE. Nrf2 levels are constitutively low as a consequence of its interaction with Keap1, which targets its degradation (Zipper and Mulcahy, 2002). Electrophiles react with key cysteine residues in Keap1, releasing Nrf2 and allowing its translocation to the nucleus. Once within the nucleus, Nrf2 complexes with coactivators such as p300, and binds to the AREs to induce gene transcription of cytoprotective enzymes, resulting in the prevention of toxicity. Activation of Nrf2 protects tissues by increasing cellular antioxidant content and suppressing inflammatory signaling pathways. Identifying novel and potent Nrf2 activators by using the AREc32 cell line to detect ARE activation by small molecules will lead to the identification and development of probes to study protective pathways in multiple tissues. These specific probes are essential to study the ARE pathway, and eventually to determine whether this pathway does activate genes that could protect against a host of diseases, including cardiovascular diseases, obesity, diabetes, Alzheimer's, and Parkinson's disease.
This project's aim is to identify novel and potent Nrf2 activators by using the AREc32 cell line to detect ARE activation by small molecules, which will lead to the identification and development of probes to study the ARE pathway. In this counter assay, we aim to identify false positive as identified from this primary assay using an FLuc assay with an inhibiting read-out.
NIH Chemical Genomics Center [NCGC]
NIH Molecular Libraries Probe Centers Network [MLPCN]
Assay Submitter (PI): Curtis Klaassen, University of Kansas Medical Center
Assess whether an activator in the primary assay potentially causes such activation by inhibitor-induced stabilization of the firefly luciferase reporter enzyme by determining whether it inhibits firefly luciferase in the presence of Km concentrations of its substrates (ATP and D-luciferin).
(qHTS replaces the single test concentration by a dilution series.)
In the case of `NC(=O)c1c(NC(=O)c2ccccc2F)sc2c1CCC2`, the Potency was 1350 nM (active). Still for that read-out and setting: the same measure for `Cc1cccc(C(=O)Nc2nnc(SCC(=O)NCc3ccco3)s2)c1`: 2390 nM (active).

In the case of `CCOc1ccc(-n2c(O)c(N=Nc3ccc([N+](=O)[O-])cc3)c(=O)[nH]c2=O)cc1`, the “activity, negative = inhibition” value was -3.35%.

Consider `O=C1c2ccccc2-c2cc3ccccc3cc21`, for which the Potency was 4780 nM (active). Still for that read-out and setting: the figure for `O=C(Nc1ccc(Cl)c(Cl)c1)c1ccco1` is 9530 nM (active). Consider `O=C(O)c1ccc([N+](=O)[O-])c([N+](=O)[O-])c1`, for which the “activity, negative = inhibition” value was -1.27%.

For `Fc1cccc(F)c1-c1nc(-c2ccc(Cl)cc2)no1`, the Potency was 2130 nM (active). Same read-out and setting: the same measure for `Clc1ccccc1Nc1ncnc(-n2cccc2)n1`: 2130 nM (active). Regarding `CC(=CCOc1ccc2ccc(=O)oc2c1)C1=CC(=O)C(C)(C)O1`, the “activity, negative = inhibition” value is -24.9%.

Consider `Cn1c(O)c(N=Nc2ccc(S(=O)(=O)N3CCOCC3)cc2)c(=O)n(C)c1=O`, for which the “activity, negative = inhibition” value was -18.4%. Consider `Clc1cccc(/C=N\Nc2nccs2)c1`, for which the Potency is 4780 nM (active).

These data come from PubChem BioAssay AID651597 (National Center for Advancing Translational Sciences (NCATS), 2012).
